# Data reported in the supplement of paper PMC6522484.
# ± gives the standard deviation of the averaged measurements.
# Tests used:
# [1] = system: DLD1; test: cell viability (CellTiter-Glo) relative to plate median (fraction of plate median); higher = more viable cells; settings: 5 µM; treatment time 24 h; reporter: 7TFP
# How it was run: (§1)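 Signals from firefly luciferase or CellTiterGlo readouts were normalised well by well to the plate median using webcellHTS2, additively and with no log transformation. They came from colorectal cancer cell lines stably holding lentiviral TCF/Wnt firefly luciferase reporters (7TFP or TCF4/Wnt), treated with library compounds at a final 5 µM for 24 h. The mean of two independent replicates is given.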
# [2] = system: HCT116; test: as above; settings: 5 µM; treatment time 24 h; reporter: TCF4/Wnt
# How it was run: as §1
# [3] = system: SW480; test: as above; settings: 5 µM; treatment time 24 h; reporter: 7TFP
# How it was run: as §1
# [4] = system: DLD1; test: TCF/Wnt firefly luciferase reporter signal relative to plate median (fraction of plate median); higher = higher Wnt reporter signal; settings: 5 µM; treatment time 24 h; reporter: 7TFP
# How it was run: as §1
# [5] = system: SW480; test: as above; settings: 5 µM; treatment time 24 h; reporter: 7TFP
# How it was run: as §1
SMILES,cell viability [1],cell viability [2],cell viability [3],TCF/Wnt firefly luciferase reporter signal [4],TCF/Wnt firefly luciferase reporter signal [5]
C[C@]12CCC3c4ccc(OC(=O)c5ccccc5)cc4CCC3C1CCC2=O (stereo not given in full),1.05 ± 0.05,1.01 ± 0.021,0.991 ± 0.011,0.978 ± 0.045,0.989 ± 0.058
C[C@@H]1CC[C@@]2(OC1)O[C@H]1C[C@H]3[C@@H]4CC[C@H]5C[C@@H](O)CC[C@]5(C)[C@H]4CC[C@]3(C)[C@H]1[C@@H]2C,0.953 ± 0.0057,0.875 ± 0.037,1.01,1.06 ± 0.028,0.931 ± 0.037
C[C@@H]1NC(=O)[C@@H](N)CNC(=O)[C@H](C2CCNC(=N)N2)NC(=O)/C(=C/NC(N)=O)NC(=O)[C@H](CNC(=O)CC(N)CCCN)NC1=O.N=C1NCC[C@H]([C@@H]2NC(=O)/C(=C/NC(N)=O)NC(=O)[C@H](CNC(=O)C[C@@H](N)CCCN)NC(=O)[C@H](CO)NC(=O)[C@@H](N)CNC2=O)N1,1.03 ± 0.052,0.993 ± 0.081,0.996 ± 0.076,0.816 ± 0.0071,0.871 ± 0.093
O=c1[nH]cnc2c1ncn2[C@@H]1O[C@H](CO)[C@@H](O)[C@H]1O,1.09 ± 0.085,1.05,0.976 ± 0.028,0.975 ± 0.093,0.969 ± 0.1
CCC(=O)O[C@H]1[C@H](O[C@@H]2[C@@H](C)[C@H](O[C@H]3C[C@@](C)(OC)[C@@H](O)[C@H](C)O3)[C@@H](C)C(=O)O[C@H](CC)[C@@](C)(O)[C@H](O)[C@@H](C)C(=O)[C@H](C)C[C@@]2(C)O)O[C@H](C)C[C@@H]1N(C)C,0.989 ± 0.058,0.93 ± 0.011,1.01 ± 0.016,0.9955 ± 0.0064,1.11 ± 0.014
COc1ccc(-c2cc(=O)c3c(O)cc(O[C@H]4O[C@H](CO[C@@H]5O[C@@H](C)[C@H](O)[C@@H](O)[C@H]5O)[C@@H](O)[C@H](O)[C@H]4O)cc3o2)cc1,0.995 ± 0.079,0.88 ± 0.1,0.979 ± 0.059,1.02 ± 0.029,0.9475 ± 0.00071
Nc1ccc(S(=O)(=O)O)cc1.Nc1ccc(S(=O)(=O)O)cc1.[Zn],1.08 ± 0.18,1.01 ± 0.049,1.105 ± 0.0071,1.03 ± 0.12,1.015 ± 0.0071
C=CC(C)(O)CCC1C(=C)CC(OC(C)=O)C2C(C)(C)CCCC12C (stereo not given),0.929 ± 0.03,0.908 ± 0.041,0.971 ± 0.033,0.798 ± 0.013,0.87 ± 0.17
O=C(O)c1cc(O)c(O)c(O)c1,0.906 ± 0.059,0.955 ± 0.093,1 ± 0.08,1.11 ± 0.17,1.03 ± 0.17
CN(C)CCOC(c1ccccc1)c1ccccc1.Cn1c(=O)c2[nH]c(Cl)nc2n(C)c1=O,0.909 ± 0.025,1.04 ± 0.1,0.927 ± 0.022,1.14 ± 0.13,1.12 ± 0.021
NCCCCN,0.96 ± 0.047,0.983 ± 0.02,0.97 ± 0.057,1.18 ± 0.15,1.1 ± 0.05
C[N+]1(C)C[C@H](O)C[C@H]1C(=O)[O-],1.03 ± 0.014,0.985 ± 0.035,0.967 ± 0.0099,1.06 ± 0.035,0.869 ± 0.025
NC1(C(=O)O)CCCC1,0.9495 ± 0.00071,1.02 ± 0.035,0.9955 ± 0.0064,1.02 ± 0.081,1.055 ± 0.0071
CN1CCCN=C1COC(=O)C(O)(c1ccccc1)C1CCCCC1 (stereo not given),1 ± 0.15,1.15 ± 0.12,1.05 ± 0.042,1.08 ± 0.042,1.065 ± 0.0071
CC(C)c1cccc(=O)c(O)c1,1.11 ± 0.13,1.07 ± 0.042,1.1 ± 0.021,1.03 ± 0.073,0.985 ± 0.064
CNC[C@H](O)c1ccc(O)c(O)c1,0.9995 ± 0.00071,1.05 ± 0.021,0.916 ± 0.064,1.11 ± 0.064,1.12 ± 0.042
CCCCc1nc(Cl)c(CO)n1Cc1ccc(-c2ccccc2-c2nnn[nH]2)cc1,0.909 ± 0.09,0.921 ± 0.052,1.02 ± 0.045,1.08 ± 0.25,0.715 ± 0.37
"CC(=O)c1oc2c(C)c3oc(=O)cc(C)c3cc2c1C [2-Acetyl-3,5,9-trimethylfuro[3,2-g]-chromen-7-one (VFT-04)]",1.02 ± 0.11,0.96 ± 0.05,1.085 ± 0.0071,1.16 ± 0.028,1.12 ± 0.078
CCCC(C(=O)OCCN(CC)CC)(c1ccccc1)c1ccccc1,1.03 ± 0.098,0.972 ± 0.04,1.03 ± 0.028,1.22 ± 0.22,1.06
CN(C)CCOC(C)(c1ccccc1)c1ccccn1 (stereo not given),1.1 ± 0.2,0.947 ± 0.1,1.04 ± 0.042,0.999 ± 0.016,1.04 ± 0.014
COc1ccc(-c2oc3cc(OC)c(OC)c(OC)c3c(=O)c2OC)cc1,0.978 ± 0.06,0.918 ± 0.06,1.02 ± 0.021,1.055 ± 0.0071,0.917 ± 0.087
COc1cc(-c2coc3cc(O[C@@H]4O[C@H](CO)[C@@H](O)[C@H](O)[C@H]4O)c(OC)c(O)c3c2=O)cc(O)c1OC,1.1 ± 0.057,1.12 ± 0.078,1.09 ± 0.014,1.01 ± 0.15,0.885 ± 0.023
O=c1c(O)c(-c2ccc(O)c(O)c2)oc2cc(O)cc(O)c12,0.9445 ± 0.00071,0.9265 ± 0.0021,1 ± 0.036,0.936 ± 0.062,0.983 ± 0.067
CCN(CC)CCOC(=O)C(c1ccccc1)c1ccccc1,0.982 ± 0.068,0.972 ± 0.054,0.917 ± 0.036,0.904 ± 0.14,0.929 ± 0.0057
CCCCCCCCCCCCCCCC(=O)OC/C=C(C)/C=C/C=C(C)/C=C/C1=C(C)CCCC1(C)C,0.986 ± 0.048,1.07 ± 0.035,0.9965 ± 0.0021,0.885 ± 0.1,1.01 ± 0.073
COc1ccc2c(c1)OC1(O)COc3cc(OC)c(OC)cc3C1=C2 (stereo not given),1.01 ± 0.035,1.05 ± 0.05,1.08 ± 0.035,0.985 ± 0.13,0.895 ± 0.075
Cc1c(N(C)CS(=O)(=O)O)c(=O)n(-c2ccccc2)n1C,1.04 ± 0.014,0.968 ± 0.035,1.06 ± 0.085,0.969 ± 0.059,1.04 ± 0.059
CC(C)[C@H]1CC[C@H](C(=O)N[C@H](Cc2ccccc2)C(=O)O)CC1,0.905 ± 0.0028,0.972 ± 0.0014,0.973 ± 0.067,1.03 ± 0.014,0.983 ± 0.014
CN[C@@H]1[C@@H](O)[C@@H](O[C@@H]2[C@@H](O)[C@H](O[C@H]3OC(CN)=CC[C@H]3N)[C@@H](N)C[C@H]2N)OC[C@]1(C)O,1.04,0.9635 ± 0.0092,1.07 ± 0.042,0.933 ± 0.17,0.97 ± 0.085
COc1cc(O)c(C(=O)/C=C/c2ccc(OC)c(O)c2)c(OC)c1,1.06 ± 0.098,0.975 ± 0.093,1.1 ± 0.042,0.975 ± 0.064,0.8395 ± 0.00071
